Data as given in ChEMBL document CHEMBL4513216, “Probing the Open Global Health Chemical Diversity Library for Multistage-Active Starting Points for Next-Generation Antimalarials” (ACS Infect Dis, 2020).
The whole screen tested about 65,000 compounds, of which about 2,100 (3.2%) showed an effect of 50% or more. The median lay at about -52%. Shown is part of a subset that was picked to be rich in strong results.

system: Plasmodium falciparum; assay: Screen against P. falciparum Asexual Blood Stage (ABS), at 5uM; type: functional, Dd2; conditions: tested at 5 uM

Row | SMILES | INHIBITION [%]
1 | Cc1cccc2[nH]c(-c3cn(C4CCNCC4)nn3)nc12 | 73.5
2 | CCN(C)C[C@@H]1CN(Cc2cccc(Cl)c2)C[C@@H]1CO | 83.6
3 | O=C(C1CCCC1)N1C[C@@H]2CCNC[C@@H]21 | -78.2
4 | COc1cccc(Nc2nc(-c3ccncc3)nc3c2CNCC3)c1 | 82.2
5 | Cc1ccc(CN2CCO[C@@H]3[C@@H](OCc4cccnc4)CC[C@@H]32)o1 | -89.9
6 | CCN1CCN(c2ccc(F)cc2C(C)NCc2ccnn2C)CC1 (centres undefined) | 76.3
7 | O=S1(=O)c2ccccc2OCC2(CCN(CCO)CC2)CN1CC1CC1 | 76.9
8 | CCc1cc(CN(Cc2cccnc2)C2CN3CCC2CC3)on1 (centres undefined) | 3.06
9 | c1cc(CN2CC[C@@H]3CN(c4cncnc4)C[C@@H]3C2)ccn1 | -49.4
10 | Cc1nc(CC(=O)N2CCCC[C@H](N(C)C)C2)cs1 | -56.95
11 | Cc1ccc(CN(CCN(C)C)Cc2c(C)nc3sccn23)o1 | 84.6
12 | Cc1csc(CN2C[C@@H]3CN(C)CCO[C@@H]3C2)n1 | -19.5
13 | CCCS(=O)(=O)N1CCN(CCOC)c2nc(C)ccc2C1 | -87
14 | O=C1C[C@@H]2CC[C@H](CN1)N2C1CCOCC1 | -0.465
15 | CC(C)N1[C@H](Cn2cncn2)C[C@@H]2CN(c3ncccn3)CC[C@@H]21 | -58.2
16 | O=C(CC1CC1)N[C@@H]1CN(Cc2cccnc2)C[C@@H]2CCCO[C@@H]21 | -42.5
17 | COCCN1C[C@@H]2[C@@H](OC)CCN(S(=O)(=O)c3cccnc3)[C@@H]2C1 | -22.8
18 | Cc1cnccc1N1CCN(C[C@]2(O)CCCN3CCCC[C@@H]32)CC1 | 75
19 | CC(C)c1nc(N2CCN3CCCC3C2)c2cnn(C)c2n1 (centres undefined) | 12.9
20 | O=C(c1nn(-c2ccccc2F)cc1O)N1CCC2(CC1)OCCO2 | -12.3
21 | NCC1CCN(c2nc(C3CCCC3)nc3c2CCNCC3)C1 (centres undefined) | 93.5
22 | CC(C)NC(=O)[C@H]1C[C@@H]2[C@@H](C1)OCCN2Cc1ccncc1 | -82
23 | Cc1ccc(CN2CCC3(CCN(Cc4ccncc4)CC3)CC2)cc1 | 78.3
24 | CS(=O)(=O)N1CCN(CC2CC2)c2ncccc2C1 | -25.9
25 | COC(=O)CNC(=O)c1cn(Cc2ccccc2F)nn1 | -63.8

Row | SMILES | INHIBITION [%]
26 | c1cncc(CN2CCO[C@H]3[C@H](OCCN4CCCC4)CC[C@@H]32)c1 | -68.3
27 | Cc1cccc(CN2CC[C@@H]3[C@@H]2CCN3C(=O)c2cc(C)on2)n1 | -95.7
28 | COCCN1CCC12CCN(C(=O)Cc1cccs1)C2 (centres undefined) | -9.04
29 | Cc1ccnc(NC(=O)c2[nH]nc(C(C)C)c2Br)c1 | 73.7
30 | CC(c1cn2ncsc2n1)n1cc2[nH]cccc-2c1=O (centres undefined) | -131
31 | N#Cc1ccc(OC[C@]23COC[C@H]2CN(Cc2ccoc2)C3)nc1 | -15.7
32 | c1cc(CN2CCO[C@@H]3CNC[C@@H]32)cs1 | -38.5
33 | CN(Cc1ccsc1)c1nc(-c2ccccn2)nc2c1CCNCC2 | 79.7
34 | CCN1CCC12CCN(C(=O)c1cc(C)on1)C2 (centres undefined) | -10.1
35 | CCN1CCC2(CC1)CC(NCc1cccc(C)n1)c1ccccc1O2 (centres undefined) | 91.3
36 | O=C1NCc2ccccc2CC12CCN(Cc1ccncc1Cl)C2 (centres undefined) | -32
37 | CC(C)N1CCO[C@H]2CN(C(=O)Cc3ccsc3)C[C@H]21 | -23.1
38 | COc1cc(CNCC(O)c2ccc(C)cc2)cc2c1OCO2 (centres undefined) | 74
39 | CN1CCN(Cc2ccccc2CNC(=O)c2cc(Br)ccc2F)CC1 | 77.5
40 | O=C1CC[C@@H]2[C@@H](CCN2Cc2ccncc2)N1c1ccccc1 | -11.8
41 | N#Cc1ccc(S(=O)(=O)NCCn2ccnc2)cc1Cl | -39.2
42 | Cc1ccc(C2(CN3CCN(Cc4cnc(C)n4C)CC3)CC2)cc1 | 95.4
43 | CC(Cn1ccnc1)NCc1cc(Br)c2c(c1)OCO2 (centres undefined) | 6.16
44 | O=C(C1CC1)N1CC2(CCNCC2)C1 | -76.2
45 | Cc1ccc2c(CC(=O)N(C)CCN(C)C)c(C)[nH]c2c1C | -86.5
46 | CCc1nc(-c2ccc(NC(=O)N3CCC4(CC3)OCCO4)cc2)no1 | 30.5
47 | CO[C@H]1CNC[C@@H]1NC(=O)c1cc(C)nc2c(C)cc(C)cc12 | 75.1
48 | CO[C@@H]1CCN(S(=O)(=O)N(C)C)[C@@H]2CN(Cc3ccncc3)C[C@@H]21 | -53.3
49 | Cc1nnc([C@@H]2CC[C@@H]3[C@@H](CCN3Cc3ccccn3)O2)o1 | -18
50 | Cc1nnc(N2CCCC3(CN(Cc4ccncc4)CCO3)C2)o1 (centres undefined) | -78.8

Row | SMILES | INHIBITION [%]
51 | Cc1cccnc1N1CC2(CCN(Cc3cccnc3)C2)C1 | -50.1
52 | CC(Cn1cncn1)NCc1csc2c1CCCC2 (centres undefined) | -42.7
53 | C[C@H]1CN2C[C@H](O)CC2CN1Cc1ccncc1 (some centres undefined) | -85.4
54 | CCc1noc(C(C)N2CCN(C)CC2)n1 (centres undefined) | -21
55 | c1cncc(-c2noc(CN3CCc4cncnc4C3)n2)c1 | 72.9
56 | COCCN1C(=O)CC[C@@H]2[C@@H]1CCN2Cc1c(C)noc1C | -35.6
57 | O=C(NCCCNc1ccc(C(F)(F)F)cn1)c1ccc(F)cc1F | 72.5
58 | CCN1C[C@H]2[C@@H](C1)N(c1ncc(F)cn1)CC[C@H]2OC | 35.7
59 | CC(C)N(C)Cc1cnc2n1CCN(C(=O)NC1CCCC1)C2 | 83.4
60 | O=C(C[C@@H]1COC[C@H]2CN(C3CCC3)C[C@@H]12)NCc1cccnc1 | -138
61 | CC(C)(C)c1cn(C[C@H]2CC3CCN2C[C@@H]3C(=O)N2CCOCC2)nn1 (some centres undefined) | -111
62 | CCn1cncc1CN1CCN(CC2(c3ccc(C)cc3)CC2)CC1 | 70
63 | O=C1NC2(CCNCC2)CC1c1ccncc1 (centres undefined) | -134
64 | CCC1CCCN(Cc2nc(N)c3ccccc3n2)C1 (centres undefined) | 74
65 | Cn1cccc1C(CNC(=O)COc1ccc(Cl)cc1Cl)N1CCCC1 (centres undefined) | 74.3
66 | O=C1N(Cc2cccc(Cl)c2)CCC12CCCNC2 (centres undefined) | 80.7
67 | Cc1cc(N2CCCC(O)(CN(C)C)C2)c2cc3c(cc2n1)OCO3 (centres undefined) | 80.2
68 | Fc1cnc(N2CCO[C@H]3CN(CC4CCCCC4)C[C@H]32)nc1 | 34.2
69 | O=C(C1CC1)N1CCC2(CC1)CNCCO2 | -34.5
70 | Cc1noc(C)c1CN1C[C@H](OCC(=O)N(C)C)[C@H]2OCCC[C@H]21 | -72.7
71 | COc1cccc([C@@H]2CCN(Cc3cccc(C)n3)C[C@H]2O)c1 | -29.5
72 | O=C1CCCN1CCN1CC=C(c2cnn(C3CCS(=O)(=O)C3)c2)CC1 (centres undefined) | -88.6
73 | CC(C)(C)c1cc(=O)[nH]c(C2(N)CCCCC2)n1 | -114
74 | COc1ccc(-c2c(C)nn3c(=N)c(C#N)n[nH]c23)cc1OC | 87.8
75 | c1cncc(O[C@H]2CC[C@H]3[C@H]2OCCN3C2CCC2)c1 | -27.2

Row | SMILES | INHIBITION [%]
76 | COc1ccc(CCNCc2c(C)nn(C)c2N(C)C)cc1OC | 21.4
77 | CN1CC=C(c2noc(CCC(=O)N3CCc4ccccc4C3)n2)CC1 | -27.1
78 | Cc1nccc([C@@H]2C[C@@H]3CCN(Cc4c(C)noc4C)C[C@H]3O2)n1 | -6.6
79 | Cc1ccc(CN2CCC3(CCN(S(=O)(=O)c4ccccc4)C3)C2)o1 (centres undefined) | 79.6
80 | Cc1cc(Cl)ccc1C(=O)C1CCCN(Cc2cnc(N(C)C)s2)C1 (centres undefined) | -28.8
81 | Cc1cnn(CC(C)NCc2cccc(C#N)c2)c1 (centres undefined) | -41.8
82 | CC(C)N1CCO[C@H]2CN(C(=O)Cc3cccs3)C[C@H]21 | -102
83 | c1cncc(OC[C@]23COC[C@H]2CN(Cc2nccs2)C3)c1 | -94.4
84 | CN1CCc2c(C#N)c(NCCCO)n3cnnc3c2C1 | -82.4
85 | Cc1noc(C)c1CN1CC[C@H]2C[C@@H](c3ccncn3)O[C@@H]2C1 | -98.1
86 | Cc1nc(CN2C[C@@H]3CN(C(=O)c4ccncc4)C[C@@H]3C2)cs1 | -67.5
87 | Cc1ccc(CN2CC[C@H]3[C@H]2CC(=O)N3c2cccnc2)o1 | -38.1
88 | Cc1cc(CN2C[C@@H]3COC[C@@H](C(=O)N4CCCCO4)[C@@H]3C2)no1 | -31.1
89 | CC(C)c1n[nH]c(C(=O)Nc2ccccn2)c1Br | 84.6
90 | COCC1CC2(CCN(Cc3cccc(C#N)c3)CC2)CN1C(C)C (centres undefined) | 73.2
91 | Cc1cnn(CC(C)NCc2cc(C#N)ccc2F)c1 (centres undefined) | -49.9
92 | Cc1cccc2cc(CN3CCCN4CCC[C@H]4C3)c(=O)[nH]c12 | -45.3
93 | CC(Nc1nc(-c2ccncc2)nc2c1CCNC2)c1ccccc1 (centres undefined) | 71.5
94 | O=C(NCC1CC1)[C@@H]1C[C@@H]2OCCN[C@@H]2C1 | -55.3
95 | CCc1[nH]c2c(CNc3cc(C)nc(NC)n3)cc(C)cc2c1C | 85.1
96 | Cc1nc(O)cc(CN2CC=C(c3cnn(C(C)(C)C)c3)CC2)n1 | -58.8
97 | Fc1ccccc1Cn1c(C2CCNCC2)cc2cccnc21 | 88.7
98 | c1ccc(CN2CC[C@H]3CO[C@H](CNc4ncccn4)[C@H]3C2)nc1 | -30.4
99 | c1ccc(-c2ncc3c(n2)C2(CCN(CC4CC4)C2)COC3)cc1 (centres undefined) | 32
